{
  "source": "PubChem BioAssay (EPA / NIEHS)",
  "note": "Inconclusive results are not listed. Activity calls are given as the source filed them. How the source made its calls: active means hit-call score of the fitted dose curve at least 0.9, where 1 is the maximum; inconclusive means response in the unintended direction; inactive means score below 0.9.",
  "data": [
    {"tested_on": "not listed separately", "experiment": "TOX21_p53_BLA_p4_viability: Viability Assessment in the Tox21 HCT-116 p53 Agonism Beta-lactamase Assay, Phase 4 (AID 2283597);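 further: hits lower the luminescence signal meaning cytotoxicity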", "how_it_was_run": "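Compound exposure of HCT116 cells lasts 16 h at 37C, 5% CO2, with DMSO stocks diluted 217-fold. Cellular ATP is then quantified by CellTiter-Glo luminescence after 30 min at room temperature.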", "values": [
      {"compound": "COc1ccc(C(=O)Nc2nc3ccccc3c(NCc3ccccc3)c2C#N)cc1", "outcome": "inactive"},
      {"compound": "CC1=C(C)S(=O)(=O)CCS1(=O)=O", "outcome": "inactive"},
      {"compound": "CCCCC(CC)COP(=O)(OCC(CC)CCCC)OCC(CC)CCCC", "note": "(stereo unspecified)", "outcome": "inactive"},
      {"compound": "COC(=O)CCCC(=O)OC", "outcome": "inactive"},
      {"compound": "CC(C)(C)c1ccccc1", "outcome": "inactive"},
      {"compound": "OCC(CO)n1cnc(-c2ccc(F)cc2)c1-c1ccnc(Oc2ccccc2)n1", "outcome": "inactive"},
      {"compound": "CN(C)C(=O)NC1(c2ccccc2)CCN(CC[C@@]2(c3ccc(F)c(F)c3)CN(C(=O)c3ccccc3)CCO2)CC1", "AC50": "65 µM (active)"},
      {"compound": "NC(=Nc1ccccc1)Nc1ccccc1", "outcome": "inactive"},
      {"compound": "COc1ccc(OC(F)(F)F)cc1CN[C@H]1CCCN[C@H]1c1ccccc1", "AC50": "62.1 µM (active)"},
      {"compound": "O=[Si]=O", "outcome": "inactive"},
      {"compound": "Cc1cc(SC2=C(O)C[C@@](CCc3ccc(N)cc3)(C(C)C)OC2=O)c(C(C)(C)C)cc1CO", "outcome": "inactive"}
    ]},
    {"target": "Cellular tumor antigen p53 (Homo sapiens) (UniProt P04637)", "sequence (P04637 whole entry, looked up)": "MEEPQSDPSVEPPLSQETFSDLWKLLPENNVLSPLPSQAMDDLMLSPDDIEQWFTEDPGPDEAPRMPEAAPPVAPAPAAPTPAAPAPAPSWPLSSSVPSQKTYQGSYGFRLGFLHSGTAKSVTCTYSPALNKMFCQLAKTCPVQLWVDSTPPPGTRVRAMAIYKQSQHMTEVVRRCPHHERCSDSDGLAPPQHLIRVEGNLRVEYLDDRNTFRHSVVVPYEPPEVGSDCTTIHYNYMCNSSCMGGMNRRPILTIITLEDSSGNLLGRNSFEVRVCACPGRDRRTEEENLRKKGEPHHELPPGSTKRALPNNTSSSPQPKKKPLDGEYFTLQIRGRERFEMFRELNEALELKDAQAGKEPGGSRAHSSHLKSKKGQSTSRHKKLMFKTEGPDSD", "experiment": "TOX21_p53_BLA_p5_ratio: Tox21 HCT-116 p53 Agonism Beta-lactamase Assay, Ratio, Phase 5 (AID 2283599)", "how_it_was_run": "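HCT-116 p53-bla cells (4000/well) plated 5 h, dosed with compound (217-fold DMSO dilution) for 16 h at 37 C; CCF4-AM substrate 2 h at room temperature. Activity is the 460/530 nm emission ratio (405 nm excitation), fitted in gain-of-signal direction versus DMSO.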", "values": [
      {"compound": "COc1ccc(C(=O)Nc2nc3ccccc3c(NCc3ccccc3)c2C#N)cc1", "AC50": "63.1 µM (active)"},
      {"compound": "CC1=C(C)S(=O)(=O)CCS1(=O)=O", "outcome": "inactive"},
      {"compound": "CCCCC(CC)COP(=O)(OCC(CC)CCCC)OCC(CC)CCCC", "note": "(stereo unspecified)", "outcome": "inactive"},
      {"compound": "COC(=O)CCCC(=O)OC", "outcome": "inactive"},
      {"compound": "CCCCCCC(CCCCCCCCCCC(=O)OCC(COC(C)=O)OC(C)=O)OC(C)=O", "note": "(stereo unspecified)", "outcome": "inactive"},
      {"compound": "C=CCCCCCCCCCCCC", "outcome": "inactive"},
      {"compound": "CC(=O)S[C@H](C(=O)N[C@H]1Cc2ccccc2[C@H]2CCC[C@@H](C(=O)O)N2C1=O)C(C)C", "outcome": "inactive"},
      {"compound": "CCCCc1nc2cccnc2n1Cc1ccc(-c2ccccc2-c2nnn[nH]2)cc1", "outcome": "inactive"},
      {"compound": "CC(C)(C)c1ccccc1", "outcome": "inactive"},
      {"compound": "CC1(C)C(=O)NC(=O)N1CO", "outcome": "inactive"},
      {"compound": "OCC(CO)n1cnc(-c2ccc(F)cc2)c1-c1ccnc(Oc2ccccc2)n1", "outcome": "inactive"},
      {"compound": "CN(C)C(=O)NC1(c2ccccc2)CCN(CC[C@@]2(c3ccc(F)c(F)c3)CN(C(=O)c3ccccc3)CCO2)CC1", "outcome": "inactive"},
      {"compound": "NC(=Nc1ccccc1)Nc1ccccc1", "outcome": "inactive"},
      {"compound": "COc1ccc(OC(F)(F)F)cc1CN[C@H]1CCCN[C@H]1c1ccccc1", "outcome": "inactive"},
      {"compound": "Cc1cc(SC2=C(O)C[C@@](CCc3ccc(N)cc3)(C(C)C)OC2=O)c(C(C)(C)C)cc1CO", "outcome": "inactive"}
    ]}
  ]
}
